From PubChem BioAssay (Tox21)
Inconclusive results are not listed. Active and inactive are the calls of the source. Unless noted, the call rests on the fitted dose curve; in most records, active means well fitted curve in the direction sought with a large enough effect in the repeat runs; inconclusive means weak or mixed curves; inactive means no such curve, though single readings can be large; an effect the other way counts as inactive or inconclusive.

How the values were obtained:
[1] = qHTS assay to identify small molecule agonists of the peroxisome proliferator-activated receptor delta (PPARd) signaling pathway - cell viability counter screen (AID 743211); details: PPARd-bla HEK293H viability, CellTiter-Glo luminescence, 17 h; series mostly up to 62.6 µM; further: nearly all actives have a fitted effect of over 55% in size
How it was run: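 Tox21 library compounds, delivered in DMSO, were incubated 17 h with PPARd-bla HEK293H cells; cytotoxicity was taken from CellTiter-Glo luminescence read 30 min after reagent addition.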

[2] = molecular target: Peroxisome proliferator-activated receptor delta (Homo sapiens) (UniProt Q03181); test: qHTS assay to identify small molecule agonists of the peroxisome proliferator-activated receptor delta (PPARd) signaling pathway (AID 743212; calls by dose curve); details: HEK293H PPARd-UAS-bla, beta-lactamase FRET ratio, 17 h; series mostly up to 62.6 µM
Chain of Peroxisome proliferator-activated receptor delta (Homo sapiens) (Q03181 whole entry, looked up): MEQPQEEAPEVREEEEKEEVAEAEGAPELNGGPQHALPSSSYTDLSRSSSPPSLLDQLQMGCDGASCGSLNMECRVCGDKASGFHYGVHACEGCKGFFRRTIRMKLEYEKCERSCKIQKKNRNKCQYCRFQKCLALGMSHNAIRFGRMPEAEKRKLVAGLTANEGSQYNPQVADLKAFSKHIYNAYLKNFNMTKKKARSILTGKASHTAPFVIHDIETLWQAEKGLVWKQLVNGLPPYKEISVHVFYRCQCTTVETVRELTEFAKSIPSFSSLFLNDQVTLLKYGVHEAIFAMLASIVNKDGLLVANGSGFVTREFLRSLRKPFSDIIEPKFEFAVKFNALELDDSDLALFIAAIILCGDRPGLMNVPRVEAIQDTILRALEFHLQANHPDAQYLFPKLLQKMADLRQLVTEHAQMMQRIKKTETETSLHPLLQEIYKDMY
How it was run: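 HEK293H PPARd-bla cells; 5 h preincubation 37 C/5% CO2; compound (DMSO) 37 C; LiveBLAzer B/G FRET substrate 2 h RT; fluorescence intensity.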

[3] = qHTS assay to identify small molecule antagonists of the peroxisome proliferator-activated receptor delta (PPARd) signaling pathway - cell viability counter screen (AID 743213); details: PPARd-bla HEK293H viability, CellTiter-Glo luminescence, 17 h; series mostly up to 62 µM; further: nearly all actives have a fitted effect of over 50% in size
How it was run: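 PPARd-bla HEK293H cells (3000/well) got compound plus 300 nM L165041 agonist for 17 h at 37 C. Viability in the same wells came from CellTiter-Glo luminescence after 30 min at room temperature.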

[4] = molecular target: Peroxisome proliferator-activated receptor delta (Homo sapiens) (UniProt Q03181); test: qHTS assay to identify small molecule antagonists of the peroxisome proliferator-activated receptor delta (PPARd) signaling pathway (AID 743215; active means well fitted inhibition curve with a large enough effect in the signal ratio in the repeat runs, not every such curve was filed as active; the % refers to the signal ratio;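 further: cells stimulated with agonist L165041 at 300 nM final during compound exposure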); details: HEK293H PPARd-UAS-bla, beta-lactamase FRET ratio, antagonist, 17 h; series mostly up to 62 µM
How it was run: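 PPARd-bla HEK293H cells (UAS-bla reporter) preincubated 5 h, then given compound plus 300 nM final L165041 agonist for 17 h at 37 C. Beta-lactamase activity read by LiveBLAzer B/G FRET substrate fluorescence after 2 h at room temperature.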

[5] = molecular target: Vitamin D3 receptor (Homo sapiens) (UniProt P11473); test: qHTS assay to identify small molecule agonists of the vitamin D receptor (VDR) signaling pathway (AID 743222; calls by dose curve); details: HEK293T VDR-UAS-bla, beta-lactamase FRET ratio, 16 h; series mostly up to 63.5 µM
Chain of Vitamin D3 receptor (Homo sapiens) (P11473 whole entry, looked up): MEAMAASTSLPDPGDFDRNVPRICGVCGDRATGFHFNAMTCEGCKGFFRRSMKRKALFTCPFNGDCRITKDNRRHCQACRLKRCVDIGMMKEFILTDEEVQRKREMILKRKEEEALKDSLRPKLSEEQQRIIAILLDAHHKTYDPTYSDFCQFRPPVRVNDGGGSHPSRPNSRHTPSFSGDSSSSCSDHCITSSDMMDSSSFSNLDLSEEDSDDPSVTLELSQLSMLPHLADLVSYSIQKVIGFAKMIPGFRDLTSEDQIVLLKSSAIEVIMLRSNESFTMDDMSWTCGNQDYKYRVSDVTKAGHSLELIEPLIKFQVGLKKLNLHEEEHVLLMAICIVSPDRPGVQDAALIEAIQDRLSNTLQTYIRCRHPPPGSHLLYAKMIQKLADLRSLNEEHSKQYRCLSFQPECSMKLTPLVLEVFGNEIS
How it was run: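 VDR-bla cells plated 4 h at 37 C, then exposed to compounds for 16 h at 37 C. Beta-lactamase reporter activity measured by fluorescence after 2 h room-temperature loading with LiveBLAzer B/G FRET substrate.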

[6] = qHTS assay to identify small molecule agonists of the vitamin D receptor (VDR) signaling pathway - cell viability counter screen (AID 743224); details: VDR-bla HEK293T viability, CellTiter-Glo luminescence, 16 h; series mostly up to 62.6 µM; further: nearly all actives have a fitted effect of over 50% in size; further: potency means the concentration at half of the fitted maximal effect
How it was run: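 VDR-bla cells, 4 h after plating, exposed to compounds for 16 h at 37C; viability then read in the same wells as CellTiter-Glo luminescence after 30 min at room temperature, following the bla FRET read.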

[7] = qHTS assay to identify small molecule antagonists of the vitamin D receptor (VDR) signaling pathway - cell viability counter screen (AID 743225); details: VDR-bla HEK293T viability, CellTiter-Glo luminescence, 16 h; series mostly up to 61 µM; further: nearly all actives have a fitted effect of over 50% in size
How it was run: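 Same-well multiplex: following 16 h treatment of HEK 293T cells carrying a UAS-driven beta-lactamase reporter with compound and agonist (3 nM final), and a 2 h FRET substrate step, CellTiter-Glo was added and luminescence read after 30 min.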

[8] = qHTS assay to identify small molecule agonists of the NFkB signaling pathway (AID 1159509; active means well fitted curve in the direction sought with a large enough effect in the signal ratio in the repeat runs, not every such curve was filed as active; the % refers to the signal ratio); details: NFkB-bla ME-180 cells, beta-lactamase FRET ratio, 5 h; series mostly up to 61 µM
How it was run: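 ME-180 NFkB-bla, 2,000 cells/well, overnight plating; cpd pinned in DMSO, 5 h 37 C; B/G FRET substrate 1.5 h RT; ex 405, em 460/530 nm.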

[9] = qHTS assay to identify small molecule agonists of the NFkB signaling pathway - cell viability counter screen (AID 1159515; calls by dose curve; further: nearly all actives have a fitted effect of over 55% in size); details: NFkB-bla ME-180 viability, CellTiter-Glo luminescence, 5 h; series mostly up to 61 µM
How it was run: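 NFkB-bla ME-180 cells, 2,000/well, plated overnight at 37 C; compound added for 5 hr at 37 C. Viability read in the same wells as the bla reporter, by CellTiter-Glo luminescence after 30 min at room temperature.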

[10] = qHTS assay to identify small molecule antagonists of the retinoid-related orphan receptor gamma (ROR-gamma) signaling pathway - cell viability counter screen (AID 1159520); details: Tet-on RORgamma CHO cells viability, ATP luminescence, 16 h; series mostly up to 92.4 µM; further: nearly all actives have a fitted effect of over 50% in size
How it was run: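 Cytotoxicity was read from cellular ATP (CellTiter-Glo luminescence) after 16 hr at 37 C with 1 uM doxycycline induction. The inducer was added 2 hr after compound transfer to Tet-on ROR gamma CHO cells.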

[11] = qHTS assay to identify small molecule agonists of the AP-1 signaling pathway - cell viability counter screen (AID 1159525; calls by dose curve; further: nearly all actives have a fitted effect of over 55% in size); details: ME-180 AP-1-bla cells viability, ATP luminescence, 5 h; series mostly up to 76.8 µM
How it was run: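 Luminescent ATP readout (Cell Titer Glo, 30 min RT), normalised to DMSO and tetra n-octyl ammonium bromide controls. Cells were ME-180 AP-1-bla in 0.5% dialyzed FBS Opti-MEM, with a 5 h, 37 °C compound exposure.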

[12] = qHTS assay to identify small molecule agonists of the AP-1 signaling pathway (AID 1159526; calls by dose curve); details: ME-180 (cervical carcinoma) AP-1-bla reporter, beta-lactamase FRET ratio, 5 h; series mostly up to 76.8 µM
[13] = molecular target: Bile acid receptor (Homo sapiens) (UniProt Q96RI1); test: qHTS assay to identify small molecule antagonists of the farnesoid-X-receptor (FXR) signaling pathway (AID 743217; active means well fitted inhibition curve with a large enough effect in the signal ratio in the repeat runs, not every such curve was filed as active; the % refers to the signal ratio); details: HEK293T FXR-UAS-bla, beta-lactamase ratio, CDCA-stimulated, 16 h; series mostly up to 62.6 µM
Chain of Bile acid receptor (Homo sapiens) (Q96RI1 whole entry, looked up): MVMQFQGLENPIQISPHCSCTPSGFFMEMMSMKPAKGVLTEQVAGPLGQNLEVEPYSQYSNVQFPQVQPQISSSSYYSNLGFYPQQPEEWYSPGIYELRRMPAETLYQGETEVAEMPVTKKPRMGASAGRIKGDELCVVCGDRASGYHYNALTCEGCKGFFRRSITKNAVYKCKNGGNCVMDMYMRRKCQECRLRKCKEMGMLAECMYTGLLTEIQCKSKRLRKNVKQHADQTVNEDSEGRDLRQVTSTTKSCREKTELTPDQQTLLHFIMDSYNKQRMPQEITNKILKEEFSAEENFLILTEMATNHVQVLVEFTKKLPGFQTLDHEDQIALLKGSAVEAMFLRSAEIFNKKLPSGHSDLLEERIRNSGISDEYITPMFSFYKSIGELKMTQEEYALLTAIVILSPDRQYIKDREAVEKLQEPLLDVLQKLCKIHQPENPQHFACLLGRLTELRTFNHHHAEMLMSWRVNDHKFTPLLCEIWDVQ
How it was run: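 FXR-UAS-bla HEK 293T cells (beta-lactamase reporter) given compound plus chenodeoxycholic acid (50 uM final), 16 h at 37C. LiveBLAzer B/G FRET substrate added for 2 h at room temperature; fluorescence read.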

[14] = qHTS assay to identify small molecule agonists of the farnesoid-X-receptor (FXR) signaling pathway - cell viability counter screen (AID 743218); details: FXR-bla HEK293T viability, CellTiter-Glo luminescence, 16 h; series mostly up to 62.6 µM; further: nearly all actives have a fitted effect of over 45% in size
How it was run: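 FXR-UAS-bla HEK 293T cells exposed to compounds for 16 h at 37C. Cytotoxicity read in the same wells by CellTiter-Glo luminescence after 30 min at room temperature, following the beta-lactamase FRET read.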

[15] = molecular target: Bile acid receptor (Homo sapiens) (UniProt Q96RI1); test: qHTS assay to identify small molecule agonists of the farnesoid-X-receptor (FXR) signaling pathway (AID 743220; active means well fitted activation curve with a large enough effect in the signal ratio in the repeat runs, not every such curve was filed as active; the % refers to the signal ratio); details: HEK293T FXR-UAS-bla, beta-lactamase FRET ratio, 16 h; series mostly up to 62.6 µM
How it was run: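 Beta-lactamase reporter under UAS control in GeneBLAzer FXR HEK 293T cells (5000/well) measured with LiveBLAzer FRET substrate after 2 h at room temperature. Compound exposure lasted 16 h at 37C.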

[16] = qHTS assay to identify small molecule antagonists of the farnesoid-X-receptor (FXR) signaling pathway - cell viability counter screen (AID 743221; active means well fitted cell-killing curve with a large enough effect in the repeat runs, not every such curve was filed as active; further: nearly all actives have a fitted effect of over 50% in size); details: FXR-bla HEK293T viability, CellTiter-Glo luminescence, 16 h; series mostly up to 62.6 µM
How it was run: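 Cytotoxicity is taken from ATP luminescence (CellTiter-Glo, 30 min, room temperature) in FXR-bla HEK 293T cells previously incubated 16 h at 37 C with compound and chenodeoxycholic acid at 50 uM final.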

[17] = qHTS assay to identify small molecule agonists of the endoplasmic reticulum stress response signaling pathway - cell viability counter screen (AID 1159517; calls by dose curve); details: ESRE-bla HeLa viability, CellTiter-Glo luminescence, 5 h; series mostly up to 61 µM
How it was run: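 HeLa cells carrying an ESRE-driven beta-lactamase reporter receive compound for 5 hr at 37 C. Cell viability is then gauged with CellTiter-Glo by luminescence, 30 min at room temperature.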

[18] = molecular target: Nuclear receptor ROR-gamma (Homo sapiens) (UniProt P51449); test: qHTS assay to identify small molecule antagonists of the retinoid-related orphan receptor gamma (ROR-gamma) signaling pathway (AID 1159521); details: Tet-on RORgamma CHO cells, RORE-luciferase, 16 h; series mostly up to 92.4 µM
How it was run: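 Inducible-expression reporter assay: doxycycline (1 uM final) switched on RORγ in CHO cells bearing a ROR response element-luciferase construct, with test compounds present from 2 h beforehand. Decreased luminescence after 16 h defined antagonist activity.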

[19] = molecular target: Vitamin D3 receptor (Homo sapiens) (UniProt P11473); test: qHTS assay to identify small molecule antagonists of the vitamin D receptor (VDR) signaling pathway (AID 743223; active means well fitted inhibition curve with a large enough effect in the signal ratio in the repeat runs, not every such curve was filed as active; the % refers to the signal ratio); details: VDR-UAS-bla HEK293T, beta-lactamase FRET ratio, 16 h; series mostly up to 61 µM
How it was run: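 Quantitative HTS in VDR-bla reporter cells stimulated with 1alpha,25-dihydroxyvitamin D3, 3 nM final. Compound exposure 16 h, 37C, 5% CO2. Read-out: beta-lactamase FRET substrate fluorescence, 2 h RT.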

[20] = qHTS assay to identify small molecule agonists of the endoplasmic reticulum stress response signaling pathway (AID 1159516; active means well fitted activation curve with a large enough effect in the signal ratio in the repeat runs, not every such curve was filed as active; the % refers to the signal ratio); details: ESRE-bla HeLa, ER stress beta-lactamase reporter, 5 h; series mostly up to 61 µM
How it was run: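 CellSensor ESRE-bla HeLa cells, 1,500 per well, plated overnight, then exposed to compounds for 5 hr at 37 C. Beta-lactamase reporter read with LiveBLAzer B/G FRET substrate after 2 hr at room temperature, 405 nm excitation, 460 and 530 nm emission.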

Measured: Potency

Cc1cc(NC(=O)C2=C(O)c3ccccc3S(=O)(=O)N2C)no1
not listed: [13] | [14] | [15] | [16] | [17] | [18] | [19] | [20]
inactive: all other assays above

N[C@@H](CCC(=O)Nc1ccc([N+](=O)[O-])cc1)C(=O)O
not listed: [19] | [20]
inactive: all other assays above

CCCOC(=O)C(C)O (stereo not given)
active: [6] 56.1 µM
not listed: [1] | [3] | [4] | [5] | [16] | [19] | [20]
inactive: all other assays above

Cc1ccccc1C(=O)Nc1ccc(C(=O)N2CCCC(N(C)C)c3ccccc32)cc1 (stereo not given)
not listed: [2] | [4] | [13] | [19] | [20]
inactive: all other assays above

CCCC/C=C\CCCCCCCCCC=O
not listed: [4] | [17] | [20]
inactive: all other assays above

CCCCCOC(=O)CCC
not listed: [5] | [13] | [15] | [19] | [20]
inactive: all other assays above

CCCCCCCCOS(=O)(=O)O
not listed: [5] | [16] | [19] | [20]
inactive: all other assays above

CC(C)=CCOC(=O)c1ccccc1
not listed: [5] | [7] | [13] | [15] | [19] | [20]
inactive: all other assays above

Nc1ccc2cc(S(=O)(=O)O)cc(O)c2c1
not listed: [2] | [4] | [5] | [16] | [20]
inactive: all other assays above

Nc1ccc(S(=O)(=O)Nc2ccc(Cl)nn2)cc1
not listed: [1] | [16] | [17] | [18]
inactive: all other assays above

CC(=O)OC(C)OC(=O)C(C)c1ccc(-c2ccccc2)c(F)c1 (stereo not given)
not listed: [2] | [14] | [17] | [19] | [20]
inactive: all other assays above

C=C(C)C(=O)OCCNC(C)(C)C
not listed: [2] | [4] | [13] | [14] | [15] | [16] | [20]
inactive: all other assays above

CCCCCCCCCC(C)=O
not listed: [6] | [13] | [15] | [16] | [20]
inactive: all other assays above

Nc1ccc([N+](=O)[O-])c(N)c1
not listed: [13] | [14] | [15] | [16] | [17] | [19] | [20]
inactive: all other assays above

CCCCCCN
not listed: [8] | [13] | [15] | [19]
inactive: all other assays above

CC(C)C(=O)OCCc1ccccc1
not listed: [6] | [8] | [17]
inactive: all other assays above

CC1=CCC(C(C)C)=CC1
inactive: [1] | [3] | [14] | [16] | [7] | [9] | [17] | [10] | [11] | [12]
